# IL1B NFkB pot: enhancers of NFkB p65 translocation in HUVEC – imaging, IL-1B stimulus, high-content imaging, primary screen | HUVEC IL-1B NFkB p65 nuclear translocation imaging | activation, % at 2 µM | 94,000 tested, 0.3% active | AID 819, 2007;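 active = activation above 40%, about the mean plus 3 SD, also judged a hit on visual image review; inconclusive = activation above 40% but not a hit on visual review; inactive = activation not above 40% and no visual hit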;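 note: percent activation is computed from the nuclear over cytoplasmic p65 intensity ratio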
# TNAP act DEA: human TNAP enzyme activators, primary screen, biochemical, luminescent, intermediate phosphate acceptor level | Alkaline phosphatase, tissue-nonspecific isozyme (Homo sapiens), P05186 | purified TNAP, CDP-star luminescence, 100 mM DEA, 30 min; active compounds read high; scale: 0 levamisole-inhibited, 1 vehicle-only enzyme | activation factor at 20 µM | 64,000 tested, under 10 active;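 active = activation factor of at least 2 at 20 µM, relative to controls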
# Target sequence (P05186 whole entry, looked up): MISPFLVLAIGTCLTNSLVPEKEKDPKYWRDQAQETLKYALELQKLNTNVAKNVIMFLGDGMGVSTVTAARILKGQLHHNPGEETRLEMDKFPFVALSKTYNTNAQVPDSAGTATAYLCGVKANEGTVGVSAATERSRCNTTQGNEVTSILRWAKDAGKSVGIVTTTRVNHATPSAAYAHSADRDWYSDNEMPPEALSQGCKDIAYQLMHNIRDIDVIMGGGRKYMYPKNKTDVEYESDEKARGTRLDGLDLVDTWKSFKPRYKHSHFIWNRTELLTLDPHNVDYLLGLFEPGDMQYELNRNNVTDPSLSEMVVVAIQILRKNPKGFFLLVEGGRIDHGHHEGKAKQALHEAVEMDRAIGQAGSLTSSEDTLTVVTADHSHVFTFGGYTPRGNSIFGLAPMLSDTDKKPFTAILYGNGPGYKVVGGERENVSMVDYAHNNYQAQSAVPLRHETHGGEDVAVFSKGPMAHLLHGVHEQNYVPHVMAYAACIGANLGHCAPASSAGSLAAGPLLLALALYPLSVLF
# HUVEC tox IL1B: cytotoxicity in IL-1B stimulated HUVEC, primary screen, cytotoxicity control for IL-1B NFkB translocation project, imaging, Hoechst nuclear count, IL-1B stimulus; 94,000 tested, 0.41% active; cell count reduction, % at 2 µM; HUVEC cell count loss;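 active = cell count reduction more than 3 SD above the screen-wide mean, cut at about 70% in these data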;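 note: normalized per plate to untreated control cells as the no-loss baseline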
# PLAP act: PLAP enzyme activators, biochemical, luminescence, HTS; purified PLAP enzyme, luminescent substrate read-out; active compounds read high; activation fold at 20 µM; 96,000 tested, 1.2% active; AID 696, 2007; in the data active = activation fold above about 2
# NFkB transloc inh: inhibitors of IL-1B driven NFkB p65 nuclear import, primary screen, imaging, HUVEC, IL-1B stimulus, high-content imaging | HUVEC IL-1B NFkB p65 nuclear translocation imaging | 94,000 tested, 0.43% active | inhibition, % at 2 µM;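 active = inhibition above about 30% together with a positive call from visual inspection of the well image, limit read from the data; inconclusive = inhibition above a set limit but visual check negative; inactive = inhibition not above a set limit, visual check negative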;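 note: nuclear over cytoplasmic p65 intensity ratio measured by imaging; 0% = IL-1B stimulated DMSO wells and 100% = unstimulated DMSO wells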
# * = called active by the depositor; ? = inconclusive; . = no result given. Only some compounds are listed: those with a hit (about 2.1% of all), similar ones and a draw of the others.
SMILES,IL1B NFkB pot,TNAP act DEA,HUVEC tox IL1B,PLAP act,NFkB transloc inh
Cn1c(CSc2ncn[nH]2)nc2ccccc21,14,0.9,-20,2.8*,-14
CCOC(=O)C1=C(c2ccccc2)N2CCN=C2S1,2,0.9,1,.,-2
O=C(CCn1c(=O)sc2ccccc21)NCc1ccc2c(c1)OCO2,8,0.9,32,.,-8
COc1ccc(NC(=S)NNC(=O)Cn2nc([N+](=O)[O-])cc2C)cc1,-4,.,12,2.2*,4
CCOC(=O)c1cn2nc(-c3ccc(OCC)cc3)cc2nc1C1CCN(C(=O)OC(C)(C)C)CC1,.,.,.,1.2,.
Cc1ccc(C(=O)Nc2ccc(O)cc2C(=O)O)cc1,2,.,11,1,-2
Cc1cc(C)c(C#N)c(SCSCc2ccccc2)n1,9,.,-18,0.7,-9
CCOc1ccccc1OCCCCCc1c(C)n[nH]c1C,?,1.1,-43,1.5,-50
O=C(c1ccc(Br)o1)N1CCN(C/C=C/c2ccccc2)CC1,0,0.9,14,1.1,0
CCc1nc2ccc(C)cc2c(C(=O)NC2CCCCC2C)c1C (configuration not stated),1,.,2,1.2,-1
CC(=O)NCCn1c(SCc2ccc(C)cc2C)nc2ccccc2c1=O,-5,.,-2,2.5*,5
CCN(CC)c1ccc2cc(-c3nc4ccccc4[nH]3)c(=O)oc2c1,11,1.4,-2,0.9,-11
CN(CCC#N)C(=O)c1ccc(CNS(=O)(=O)c2ccc(F)cc2)cc1,-100,0.9,86*,0.9,100*
CCc1cc2cc(C)cc(C)c2nc1SCC(=O)N1CCCC1,33,.,95*,.,-33
Cc1nnc(NC(=O)CN2C(=O)c3ccccc3S2(=O)=O)s1,16,1,-21,2.1*,-16
O=C(Nc1nnc(C2CC2)o1)c1ccc(S(=O)(=O)N2CCCc3ccccc32)cc1,-8,1,18,2.5*,8
COc1ccc(S(=O)(=O)NC(C)C(=O)Nc2ccccc2C(F)(F)F)cc1 (configuration not stated),17,.,0,0.8,-17
Cc1nn(C)cc1C1C2=C(CC(C)(C)CC2=O)N(c2ccccc2)C2=C1C(=O)CC(C)(C)C2,-10,.,-3,2*,10
CCOc1ccc(S(=O)(=O)NCc2ccccn2)cc1,-2,.,6,2*,2
Cc1nnc(NC(=O)Cn2cnc3c2c(=O)n(C)c(=O)n3C)s1,3,.,-7,.,-3
CCOC(=O)c1sc(NC(=O)c2ccc(S(=O)(=O)N3CCOCC3)cc2)cc1C,25,0.9,-6,0.9,-25
c1ccc(-c2cc3c(ccc4nonc43)nn2)cc1,57*,0.9,27,1.1,-57
Cc1ccc(Cn2nnc3c(=O)[nH]c(C(=O)NCc4ccco4)nc32)cc1,.,0.9,.,2*,.
CC(C)(C)NC(=O)CSC(=Nc1ccc(F)cc1)NC#N,-16,.,-3,1,16
COc1ccc(Cl)cc1C(=O)NC(=S)Nc1cc(-c2nc3ccccc3[nH]2)ccc1C,-6,.,26,.,6
SMILES,IL1B NFkB pot,TNAP act DEA,HUVEC tox IL1B,PLAP act,NFkB transloc inh
Cc1ccc2oc(Nc3nc(C)cc(C)n3)nc2c1,0,1.1,10,2.8*,0
Cc1c(Cl)c(-c2n[nH]c(=S)n2-c2ccc(F)cc2)nn1C,-36,.,4,1.1,36*
Cc1ccc(NC(=O)CSc2nc3ccccc3c(=O)n2CCCC(=O)N2CCCC2)cc1,0,1,6,1,0
Cc1ccccc1N1C(=O)N(c2cccc(C(F)(F)F)c2)C2CS(=O)(=O)CC21 (configuration not stated),73*,1,-9,1,-73
COc1ccc([N+](=O)[O-])cc1COc1ccc2c(-c3ccccc3)cc(=O)oc2c1,4,.,70*,1.1,-4
[N-]=[N+]=CC(=O)CC(c1ccccc1)N1C(=O)c2ccccc2C1=O (configuration not stated),3,0.9,-8,2*,-3
CC1=CC(c2ccc(Cl)cc2)n2nc(NC(=O)c3ccccc3)nc2N1 (configuration not stated),-20,.,-32,2.3*,20
O=C(Cn1nnc2c(cnn2-c2ccc(F)cc2)c1=O)c1ccccc1F,1,0.9,92*,0.9,-1
Clc1ccccc1CSc1nc2ccncc2[nH]1,-24,.,16,2.7*,24
Cc1ccc(CNCc2cc3c(C(C)(C)C)nn(-c4ccccc4)c3[nH]c2=O)cc1,13,.,-79,2.1*,-12
C=CCn1c(Cc2nc3ccc(Cl)cc3[nH]2)n[nH]c1=S,-13,1.2,7,2.4*,13
CCC(c1nnnn1C1CCCC1)N1CCN(Cc2ccccc2)CC1 (configuration not stated),-3,.,-15,.,3
O=S(=O)(NCCC1=CCCCC1)c1cccc(S(=O)(=O)N2CCOCC2)c1,-3,0.9,43,1.3,3
Cc1ccc(-n2nnnc2SCn2nnc3ccccc3c2=O)c(C)c1,-5,.,-6,0.9,4
CCOc1ccc2nc(NC(=O)C(NS(=O)(=O)c3cccc4nsnc34)C(C)C)sc2c1 (configuration not stated),-1,.,4,2.4*,1
CCCCC1=NN2C(=N)CC(=O)N=C2S1,24,.,-17,1,-24
O=C(Cn1ncc2c1-c1ccccc1OC2)N1CCN(Cc2ccc3c(c2)OCO3)CC1,9,0.9,-14,1.6,-9
CCOc1cc(C)c(C(C)C)cc1S(=O)(=O)NCc1ccccn1,-100,0.9,85*,1,100*
CC(CCc1ccccc1)NC(=O)c1cccnc1 (configuration not stated),-58,1,1,1.1,58*
COc1ccccc1OCC(=O)NCCNC(=O)COc1ccccc1OC,3,0.9,-1,1.2,-3
CC(=O)C1=C(C)OC(N)=C(C#N)C1c1cc2cc(C)c(C)cc2nc1Cl (configuration not stated),43*,.,-18,1.4,-43
Nc1ccccc1C(=O)NNc1ncc(C(F)(F)F)cc1Cl,0,.,7,2*,0
Cc1ccc(NC2=NCC(=O)N2c2ccc3c(c2)OCCO3)c(C)c1,-6,0.9,18,.,6
C=CCn1c(-c2cccc3ccccc23)n[nH]c1=S,15,.,-11,2.8*,-15
O=C1CC(C(=O)Nc2ccc(Br)cc2)C2(CCCC2)O1 (configuration not stated),-25,0.9,82*,1.3,25
CN(CCC#N)C(=O)Cn1nc(Cc2ccncc2)c2ccccc2c1=O,5,0.9,-2,1,-5
CCN1CCN(C(=O)CN(C)S(=O)(=O)c2ccc(OC)c(C)c2)CC1,0,.,2,1.6,0
CC1CCCCN1S(=O)(=O)c1ccc(S(=O)(=O)NCCc2ccncc2)cc1 (configuration not stated),24,.,-32,.,-24

# Screening results deposited in PubChem BioAssay by several laboratories.
